Measured values from the supplement of paper PMC4206461.

tested on: Pseudomonas aeruginosa PA14 wild type; assay: respiration area under curve with compound as sole nitrogen source, 24 h (OmniLog AUC (arbitrary units)); higher = more respiration / better utilisation as nitrogen source, active = 2000 or more
Experimental: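 Biolog Phenotype MicroArray plates PM6-PM8: each di/tripeptide is the sole nitrogen source (IF-0 medium with succinate/ferric citrate and dye mix A). Tetrazolium reduction was read in the OmniLog every 15 min for 24 h at 37°C and summarised as area under the respiration curve (arbitrary units). The paper counts values below 2000 as no respiration and above 8000 as solid respiration. Replicate datasets are averaged.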

Structure (SMILES)	respiration area under curve
C[C@H](N)C(=O)NCC(=O)O (plate: PM6)	8070 (active)
NCC(=O)N[C@@H](Cc1ccccc1)C(=O)N[C@@H](Cc1ccccc1)C(=O)O (plate: PM8)	8980 (active)
N[C@@H](CO)C(=O)NCC(=O)O (plate: PM7)	8430 (active)
C[C@@H](O)[C@H](NC(=O)CN)C(=O)O (plate: PM6)	5430 (active)
NC(N)=NCCC[C@H](NC(=O)[C@@H](N)Cc1c[nH]c2ccccc12)C(=O)O (plate: PM7)	13500 (active)
CC(C)[C@H](NC(=O)[C@@H](N)Cc1ccc(O)cc1)C(=O)O (plate: PM8)	7430 (active)
NCC(=O)N[C@@H](Cc1ccccc1)C(=O)O (plate: PM6)	2760 (active)
CSCC[C@H](NC(=O)CN)C(=O)O (plate: PM6)	327 (inactive)
C[C@@H](O)[C@H](N)C(=O)N[C@@H](CC(=O)O)C(=O)O (plate: PM8)	5680 (active)
CSCC[C@H](N)C(=O)NCC(=O)O (plate: PM7)	5050 (active)
N[C@@H](CC(=O)O)C(=O)N[C@@H](CC(=O)O)C(=O)O (plate: PM6)	119 (inactive)
C[C@H](NC(=O)CN)C(=O)O (plate: PM6)	4610 (active)
NCC(=O)NCC(=O)O (plate: PM6)	3270 (active)
N[C@@H](CO)C(=O)N1CCC[C@H]1C(=O)O (plate: PM7)	14600 (active)
CC[C@H](C)[C@H](NC(=O)[C@@H](N)Cc1ccccc1)C(=O)O (plate: PM7)	8390 (active)
CC(C)[C@H](N)C(=O)N[C@@H](Cc1ccccc1)C(=O)O (plate: PM8)	6560 (active)
CC(C)[C@H](NC(=O)[C@@H](N)CC(N)=O)C(=O)O (plate: PM6)	7030 (active)
N[C@@H](Cc1ccc(O)cc1)C(=O)N[C@@H](CCC(=O)O)C(=O)O (plate: PM7)	4890 (active)
C[C@H](NC(=O)[C@@H](N)Cc1c[nH]c2ccccc12)C(=O)O (plate: PM7)	5630 (active)
C[C@H](NC(=O)[C@@H](N)CCCN=C(N)N)C(=O)O (plate: PM6)	9790 (active)

Structure (SMILES)	respiration area under curve
CC(C)C[C@H](NC(=O)[C@@H](C)N)C(=O)O (plate: PM8)	626 (inactive)
O=C(O)[C@H](Cc1c[nH]c2ccccc12)NC(=O)[C@@H]1CCCN1 (plate: PM8)	1260 (inactive)
C[C@H](N)C(=O)N[C@@H](CC(N)=O)C(=O)O (plate: PM6)	8960 (active)
CC(C)[C@H](NC(=O)[C@@H](N)Cc1ccccc1)C(=O)O (plate: PM8)	6870 (active)
C[C@H](NC(=O)[C@@H](N)Cc1ccc(O)cc1)C(=O)O (plate: PM7)	11200 (active)
NC(N)=NCCC[C@H](N)C(=O)N[C@@H](CCC(=O)O)C(=O)O (plate: PM6)	9830 (active)
C[C@H](O)[C@@H](NC(=O)CN)C(=O)O (plate: PM8)	0 (inactive)
CC[C@H](C)[C@H](NC(=O)[C@@H](N)Cc1ccc(O)cc1)C(=O)O (plate: PM8)	6790 (active)
NCC(=O)N[C@@H](CO)C(=O)O (plate: PM6)	7870 (active)
CCC(C)C(N)C(=O)NC(CC(N)=O)C(=O)O (stereo not given) (plate: PM8)	9360 (active)
CSCC[C@H](NC(=O)[C@@H](N)CCCN=C(N)N)C(=O)O (plate: PM6)	10500 (active)
CC[C@H](C)[C@H](N)C(=O)N[C@@H](Cc1c[nH]c2ccccc12)C(=O)O (plate: PM6)	1090 (inactive)
C[C@H](N)C(=O)N1CCC[C@H]1C(=O)O (plate: PM6)	12000 (active)
NCC(=O)N[C@@H](Cc1ccc(O)cc1)C(=O)O (plate: PM6)	2560 (active)
CC(C)C[C@H](N)C(=O)N[C@H](CC(C)C)C(=O)O (plate: PM8)	0 (inactive)
C[C@H](N)C(=O)N[C@@H](CCC(=O)O)C(=O)O (plate: PM6)	7840 (active)
NC(N)=NCCC[C@H](N)C(=O)N[C@@H](Cc1ccccc1)C(=O)O (plate: PM6)	9420 (active)
CSCC[C@H](NC(=O)[C@@H](N)CO)C(=O)O (plate: PM7)	4420 (active)
CC(C)C[C@H](NC(=O)[C@@H](N)CC(C)C)C(=O)O (plate: PM6)	3640 (active)
CC(C)C[C@H](NC(=O)[C@H](CC(C)C)NC(=O)[C@@H](N)CC(C)C)C(=O)O (plate: PM8)	5700 (active)
